The results in this text go back to ChEMBL document CHEMBL1961873, “Compounds: GSK PKIS; Assays: Nanosyn kinase panel” (2012).

Assay [1] addresses T1, Serine/threonine-protein kinase Nek9 (Homo sapiens) (UniProt Q8TD19).
T1 sequence (whole entry): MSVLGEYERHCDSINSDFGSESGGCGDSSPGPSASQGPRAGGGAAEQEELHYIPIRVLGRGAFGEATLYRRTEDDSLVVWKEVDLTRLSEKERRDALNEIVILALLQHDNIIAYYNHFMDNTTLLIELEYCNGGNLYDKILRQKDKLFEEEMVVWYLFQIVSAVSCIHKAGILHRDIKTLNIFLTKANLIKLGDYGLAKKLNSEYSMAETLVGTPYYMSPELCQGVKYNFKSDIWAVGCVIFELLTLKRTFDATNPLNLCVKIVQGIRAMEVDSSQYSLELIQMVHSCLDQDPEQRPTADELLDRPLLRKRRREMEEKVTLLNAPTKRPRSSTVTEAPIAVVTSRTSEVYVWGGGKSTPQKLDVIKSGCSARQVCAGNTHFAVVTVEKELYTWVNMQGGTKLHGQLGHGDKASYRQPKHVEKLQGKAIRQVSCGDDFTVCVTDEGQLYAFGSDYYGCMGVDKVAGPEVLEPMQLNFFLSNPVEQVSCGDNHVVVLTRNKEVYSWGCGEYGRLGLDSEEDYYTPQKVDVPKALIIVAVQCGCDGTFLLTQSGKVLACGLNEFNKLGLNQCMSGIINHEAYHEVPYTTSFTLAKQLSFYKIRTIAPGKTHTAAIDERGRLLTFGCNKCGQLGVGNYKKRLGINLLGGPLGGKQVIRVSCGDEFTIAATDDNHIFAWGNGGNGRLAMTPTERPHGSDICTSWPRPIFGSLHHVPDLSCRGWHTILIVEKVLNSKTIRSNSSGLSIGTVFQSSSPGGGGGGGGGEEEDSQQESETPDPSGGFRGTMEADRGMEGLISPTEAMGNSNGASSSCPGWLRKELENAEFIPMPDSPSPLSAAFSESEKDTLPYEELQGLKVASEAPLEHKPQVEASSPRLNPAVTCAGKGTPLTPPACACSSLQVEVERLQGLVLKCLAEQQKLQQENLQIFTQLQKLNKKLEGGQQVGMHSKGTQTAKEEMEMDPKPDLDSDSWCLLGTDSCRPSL
Particulars: at 1 µM.

Assay [2] deals with Serine/threonine-protein kinase PLK1 (Homo sapiens) (UniProt P53350). To be noted: at 0.1 µM.
Sequence of Serine/threonine-protein kinase PLK1 (Homo sapiens) (P53350 whole entry): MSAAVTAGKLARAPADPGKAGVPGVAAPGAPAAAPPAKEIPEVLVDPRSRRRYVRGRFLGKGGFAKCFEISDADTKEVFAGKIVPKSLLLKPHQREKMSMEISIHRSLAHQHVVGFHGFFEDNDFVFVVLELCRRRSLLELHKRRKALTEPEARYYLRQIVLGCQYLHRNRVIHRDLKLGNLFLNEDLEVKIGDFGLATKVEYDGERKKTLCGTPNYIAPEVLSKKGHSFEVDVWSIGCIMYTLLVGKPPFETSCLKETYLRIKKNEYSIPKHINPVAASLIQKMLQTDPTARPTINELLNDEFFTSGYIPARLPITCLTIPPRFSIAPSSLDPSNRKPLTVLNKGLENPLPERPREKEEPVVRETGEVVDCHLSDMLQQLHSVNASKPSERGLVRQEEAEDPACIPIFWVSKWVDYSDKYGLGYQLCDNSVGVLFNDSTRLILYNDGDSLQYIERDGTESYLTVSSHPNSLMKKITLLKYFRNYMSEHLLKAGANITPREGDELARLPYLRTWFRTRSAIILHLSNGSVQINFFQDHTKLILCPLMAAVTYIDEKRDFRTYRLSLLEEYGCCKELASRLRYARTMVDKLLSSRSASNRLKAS
Assay [3] shares this target. Particulars: at 1 µM.
In assay [4] the target is T2, Dual specificity protein kinase TTK (Homo sapiens) (UniProt P33981).
T2 sequence (whole entry): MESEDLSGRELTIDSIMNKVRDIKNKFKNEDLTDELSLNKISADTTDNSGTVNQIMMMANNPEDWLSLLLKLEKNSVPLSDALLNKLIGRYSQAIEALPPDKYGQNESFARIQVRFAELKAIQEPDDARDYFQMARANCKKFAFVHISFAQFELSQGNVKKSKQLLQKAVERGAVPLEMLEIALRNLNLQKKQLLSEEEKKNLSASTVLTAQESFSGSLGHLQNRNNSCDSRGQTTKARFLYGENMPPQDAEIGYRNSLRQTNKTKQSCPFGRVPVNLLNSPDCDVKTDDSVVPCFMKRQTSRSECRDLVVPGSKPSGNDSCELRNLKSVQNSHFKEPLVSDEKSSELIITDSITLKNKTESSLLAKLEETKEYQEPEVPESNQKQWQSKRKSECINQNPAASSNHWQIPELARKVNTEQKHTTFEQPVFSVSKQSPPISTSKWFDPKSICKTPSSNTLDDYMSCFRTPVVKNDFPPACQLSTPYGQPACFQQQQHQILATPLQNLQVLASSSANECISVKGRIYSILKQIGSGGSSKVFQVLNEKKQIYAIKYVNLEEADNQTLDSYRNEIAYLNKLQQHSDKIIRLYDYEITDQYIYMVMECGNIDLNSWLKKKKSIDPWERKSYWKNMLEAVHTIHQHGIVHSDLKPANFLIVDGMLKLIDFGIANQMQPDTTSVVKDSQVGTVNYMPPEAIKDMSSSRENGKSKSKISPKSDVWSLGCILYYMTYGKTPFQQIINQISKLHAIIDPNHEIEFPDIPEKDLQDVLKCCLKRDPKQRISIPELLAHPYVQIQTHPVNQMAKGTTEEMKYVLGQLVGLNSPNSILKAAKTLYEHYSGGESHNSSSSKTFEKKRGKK
To be noted: at 0.1 µM.

Assay [5] has as its system T3, Receptor-type tyrosine-protein kinase FLT3 (Homo sapiens), P36888 [D835Y].
T3 sequence (whole entry): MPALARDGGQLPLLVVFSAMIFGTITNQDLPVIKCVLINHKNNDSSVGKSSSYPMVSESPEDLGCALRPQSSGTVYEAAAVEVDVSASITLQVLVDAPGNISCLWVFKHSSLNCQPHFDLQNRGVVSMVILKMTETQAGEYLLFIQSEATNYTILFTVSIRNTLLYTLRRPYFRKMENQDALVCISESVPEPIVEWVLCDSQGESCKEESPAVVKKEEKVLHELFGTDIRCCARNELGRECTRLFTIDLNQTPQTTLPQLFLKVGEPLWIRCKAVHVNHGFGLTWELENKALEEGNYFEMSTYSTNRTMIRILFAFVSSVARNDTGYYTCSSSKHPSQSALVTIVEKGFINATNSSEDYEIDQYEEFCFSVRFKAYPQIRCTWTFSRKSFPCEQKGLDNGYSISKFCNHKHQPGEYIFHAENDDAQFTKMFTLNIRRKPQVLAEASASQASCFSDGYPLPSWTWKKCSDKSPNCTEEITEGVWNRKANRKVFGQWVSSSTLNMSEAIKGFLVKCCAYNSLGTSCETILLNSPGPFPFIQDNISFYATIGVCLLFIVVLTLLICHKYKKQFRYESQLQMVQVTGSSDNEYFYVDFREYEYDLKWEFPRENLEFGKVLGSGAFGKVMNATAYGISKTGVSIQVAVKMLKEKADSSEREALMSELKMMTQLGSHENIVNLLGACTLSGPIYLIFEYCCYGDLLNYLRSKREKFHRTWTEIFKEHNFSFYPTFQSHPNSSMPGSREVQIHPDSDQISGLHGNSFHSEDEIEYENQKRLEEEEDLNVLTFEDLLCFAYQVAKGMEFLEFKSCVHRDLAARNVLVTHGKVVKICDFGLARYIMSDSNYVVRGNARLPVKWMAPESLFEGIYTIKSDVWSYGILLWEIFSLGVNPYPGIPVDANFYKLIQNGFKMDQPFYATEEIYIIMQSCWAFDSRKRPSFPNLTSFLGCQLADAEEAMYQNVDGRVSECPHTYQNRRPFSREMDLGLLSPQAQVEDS
To be noted: at 1 µM.

Assay [6] concerns the target Vascular endothelial growth factor receptor 3 (Homo sapiens) (UniProt P35916). Particulars: at 0.1 µM.
Assay [7] has the same target. To be noted: at 1 µM.
Assay [8] deals with Macrophage colony-stimulating factor 1 receptor (Homo sapiens) (UniProt P07333). To be noted: at 0.1 µM.
Sequence of Macrophage colony-stimulating factor 1 receptor (Homo sapiens) (P07333 whole entry): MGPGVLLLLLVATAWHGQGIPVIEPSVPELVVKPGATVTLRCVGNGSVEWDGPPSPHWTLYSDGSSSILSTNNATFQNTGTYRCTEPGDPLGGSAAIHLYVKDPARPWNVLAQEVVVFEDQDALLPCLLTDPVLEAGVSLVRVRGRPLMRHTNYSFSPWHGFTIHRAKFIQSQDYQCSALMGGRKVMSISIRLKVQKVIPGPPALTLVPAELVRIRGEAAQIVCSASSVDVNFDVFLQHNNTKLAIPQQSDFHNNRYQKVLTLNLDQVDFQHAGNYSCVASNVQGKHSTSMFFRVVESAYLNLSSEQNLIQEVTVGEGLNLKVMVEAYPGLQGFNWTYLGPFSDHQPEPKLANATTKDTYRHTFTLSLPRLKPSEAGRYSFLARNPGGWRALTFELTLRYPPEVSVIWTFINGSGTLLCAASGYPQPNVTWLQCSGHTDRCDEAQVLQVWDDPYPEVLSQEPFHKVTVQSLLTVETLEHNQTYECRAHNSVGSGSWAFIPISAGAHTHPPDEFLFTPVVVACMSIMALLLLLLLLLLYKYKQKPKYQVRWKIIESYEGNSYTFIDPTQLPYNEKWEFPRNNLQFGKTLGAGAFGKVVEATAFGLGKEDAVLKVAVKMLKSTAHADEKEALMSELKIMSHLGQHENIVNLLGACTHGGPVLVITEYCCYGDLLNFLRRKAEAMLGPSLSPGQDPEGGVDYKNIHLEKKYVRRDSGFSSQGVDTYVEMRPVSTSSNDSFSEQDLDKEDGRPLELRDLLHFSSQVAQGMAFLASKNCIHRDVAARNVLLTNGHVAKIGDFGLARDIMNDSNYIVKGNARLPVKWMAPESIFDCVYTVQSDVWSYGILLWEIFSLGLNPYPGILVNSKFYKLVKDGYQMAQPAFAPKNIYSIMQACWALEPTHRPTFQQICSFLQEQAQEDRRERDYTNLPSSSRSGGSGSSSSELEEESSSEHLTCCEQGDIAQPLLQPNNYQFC
Assay [9] shares this target. Particulars: at 1 µM.
The target in assay [10] is Tyrosine-protein kinase Fyn (Homo sapiens) (UniProt P06241). Particulars: at 0.1 µM.
Assay [11] shares this target. To be noted: at 1 µM.
Assay [12] deals with Tyrosine-protein kinase HCK (Homo sapiens) (UniProt P08631). Particulars: at 0.1 µM.
Sequence of Tyrosine-protein kinase HCK (Homo sapiens) (P08631 2-526 limits assumed): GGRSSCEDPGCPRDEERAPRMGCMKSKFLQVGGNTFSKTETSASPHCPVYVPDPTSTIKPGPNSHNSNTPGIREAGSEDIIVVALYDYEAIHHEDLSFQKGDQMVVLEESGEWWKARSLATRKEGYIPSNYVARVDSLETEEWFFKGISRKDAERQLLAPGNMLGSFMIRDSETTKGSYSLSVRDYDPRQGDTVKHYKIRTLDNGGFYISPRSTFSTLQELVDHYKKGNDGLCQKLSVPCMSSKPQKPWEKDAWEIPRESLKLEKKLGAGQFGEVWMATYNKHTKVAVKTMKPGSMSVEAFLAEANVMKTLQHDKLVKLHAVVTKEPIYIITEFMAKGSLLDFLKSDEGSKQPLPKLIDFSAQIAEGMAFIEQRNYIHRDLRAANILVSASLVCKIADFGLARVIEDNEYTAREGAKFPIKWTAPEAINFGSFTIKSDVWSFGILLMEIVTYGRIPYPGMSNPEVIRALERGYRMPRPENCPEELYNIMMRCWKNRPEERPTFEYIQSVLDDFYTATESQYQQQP
For assay [13] the target is unchanged. Particulars: at 1 µM.
In assay [14] the target is Insulin-like growth factor 1 receptor (Homo sapiens) (UniProt P08069). Particulars: at 0.1 µM.
Sequence of Insulin-like growth factor 1 receptor (Homo sapiens) (P08069 31-736 limits assumed): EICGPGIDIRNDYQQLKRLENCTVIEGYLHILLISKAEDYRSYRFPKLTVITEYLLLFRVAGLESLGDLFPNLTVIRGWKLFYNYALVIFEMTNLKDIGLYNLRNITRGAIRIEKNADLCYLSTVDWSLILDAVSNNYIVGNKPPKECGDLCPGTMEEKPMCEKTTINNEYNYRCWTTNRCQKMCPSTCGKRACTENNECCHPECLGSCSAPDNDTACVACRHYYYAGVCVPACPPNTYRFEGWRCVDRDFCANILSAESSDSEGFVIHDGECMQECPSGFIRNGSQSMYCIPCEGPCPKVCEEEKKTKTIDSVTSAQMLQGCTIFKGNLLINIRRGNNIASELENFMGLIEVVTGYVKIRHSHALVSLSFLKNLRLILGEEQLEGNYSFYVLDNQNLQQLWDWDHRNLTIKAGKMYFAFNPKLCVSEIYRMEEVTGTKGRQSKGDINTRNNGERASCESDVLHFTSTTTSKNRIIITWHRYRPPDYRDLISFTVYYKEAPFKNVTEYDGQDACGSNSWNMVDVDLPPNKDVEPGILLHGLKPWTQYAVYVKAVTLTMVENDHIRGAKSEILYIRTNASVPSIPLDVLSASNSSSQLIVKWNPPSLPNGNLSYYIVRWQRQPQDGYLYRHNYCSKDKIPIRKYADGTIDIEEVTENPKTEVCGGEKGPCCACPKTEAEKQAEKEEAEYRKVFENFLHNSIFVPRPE
Sequence of Insulin-like growth factor 1 receptor (Homo sapiens) (P08069 741-1367 limits assumed): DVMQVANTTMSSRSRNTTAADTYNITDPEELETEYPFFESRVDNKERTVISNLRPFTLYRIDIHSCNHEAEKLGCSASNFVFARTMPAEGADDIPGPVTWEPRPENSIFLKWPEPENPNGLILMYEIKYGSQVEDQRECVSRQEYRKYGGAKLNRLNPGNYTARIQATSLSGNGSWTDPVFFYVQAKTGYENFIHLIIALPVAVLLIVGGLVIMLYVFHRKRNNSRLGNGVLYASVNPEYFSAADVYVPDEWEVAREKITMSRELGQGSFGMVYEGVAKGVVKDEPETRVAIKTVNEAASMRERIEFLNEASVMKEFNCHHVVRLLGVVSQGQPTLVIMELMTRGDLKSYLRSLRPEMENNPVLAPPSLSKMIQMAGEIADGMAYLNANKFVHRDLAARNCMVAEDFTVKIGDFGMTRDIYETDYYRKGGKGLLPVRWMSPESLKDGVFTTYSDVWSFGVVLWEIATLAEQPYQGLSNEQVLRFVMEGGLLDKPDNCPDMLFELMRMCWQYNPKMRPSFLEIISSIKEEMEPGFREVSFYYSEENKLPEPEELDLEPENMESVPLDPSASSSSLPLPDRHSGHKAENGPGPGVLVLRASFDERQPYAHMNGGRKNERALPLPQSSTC
Assay [15] has the same target. To be noted: at 1 µM.
The target of assay [16] is Insulin receptor (Homo sapiens) (UniProt P06213). To be noted: at 0.1 µM.
Assay [17] shares this target. Particulars: at 1 µM.
Assay [18] deals with Insulin receptor-related protein (Homo sapiens) (UniProt P14616). Particulars: at 0.1 µM.
Sequence of Insulin receptor-related protein (Homo sapiens) (P14616 27-742 limits assumed): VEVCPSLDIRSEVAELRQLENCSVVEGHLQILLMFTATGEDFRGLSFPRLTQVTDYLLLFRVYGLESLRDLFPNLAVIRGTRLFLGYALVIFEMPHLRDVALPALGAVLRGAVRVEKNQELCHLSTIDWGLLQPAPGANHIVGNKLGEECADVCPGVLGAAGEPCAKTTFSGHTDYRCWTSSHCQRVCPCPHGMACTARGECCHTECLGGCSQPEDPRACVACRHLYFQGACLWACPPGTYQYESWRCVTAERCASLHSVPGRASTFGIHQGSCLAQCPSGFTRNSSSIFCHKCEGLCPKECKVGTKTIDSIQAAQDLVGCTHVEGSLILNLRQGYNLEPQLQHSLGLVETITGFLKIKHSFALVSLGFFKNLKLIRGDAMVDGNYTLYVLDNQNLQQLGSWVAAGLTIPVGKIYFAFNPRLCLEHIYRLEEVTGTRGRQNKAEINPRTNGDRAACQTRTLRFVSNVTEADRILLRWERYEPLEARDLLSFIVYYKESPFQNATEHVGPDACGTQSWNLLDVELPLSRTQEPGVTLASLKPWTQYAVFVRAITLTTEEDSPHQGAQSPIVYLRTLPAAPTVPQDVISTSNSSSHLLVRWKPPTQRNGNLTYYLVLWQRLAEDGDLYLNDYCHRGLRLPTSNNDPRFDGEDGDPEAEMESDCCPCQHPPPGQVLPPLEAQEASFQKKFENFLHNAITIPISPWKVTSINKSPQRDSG
Sequence of Insulin receptor-related protein (Homo sapiens) (P14616 747-1297 limits assumed): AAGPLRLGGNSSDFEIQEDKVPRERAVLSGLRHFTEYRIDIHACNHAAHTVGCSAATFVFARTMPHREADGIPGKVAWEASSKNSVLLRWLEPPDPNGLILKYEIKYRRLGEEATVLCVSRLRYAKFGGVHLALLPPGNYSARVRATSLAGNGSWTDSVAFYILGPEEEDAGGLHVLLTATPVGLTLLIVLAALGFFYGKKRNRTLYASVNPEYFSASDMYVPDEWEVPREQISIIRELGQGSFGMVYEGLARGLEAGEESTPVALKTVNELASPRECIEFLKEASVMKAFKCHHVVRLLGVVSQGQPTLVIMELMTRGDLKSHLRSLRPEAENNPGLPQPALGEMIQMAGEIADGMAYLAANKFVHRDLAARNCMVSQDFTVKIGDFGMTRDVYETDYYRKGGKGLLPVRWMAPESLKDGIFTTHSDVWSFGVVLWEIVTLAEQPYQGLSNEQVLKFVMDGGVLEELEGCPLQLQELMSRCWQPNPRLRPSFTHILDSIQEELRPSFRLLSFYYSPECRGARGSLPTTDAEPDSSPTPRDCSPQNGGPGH
Assay [19] has the same target. Particulars: at 1 µM.
The target in assay [20] is T4, Tyrosine-protein kinase ITK/TSK (Homo sapiens) (UniProt Q08881).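 Further: mean percent inhibition of ITK from the GSK PKIS screen.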
T4 sequence (whole entry): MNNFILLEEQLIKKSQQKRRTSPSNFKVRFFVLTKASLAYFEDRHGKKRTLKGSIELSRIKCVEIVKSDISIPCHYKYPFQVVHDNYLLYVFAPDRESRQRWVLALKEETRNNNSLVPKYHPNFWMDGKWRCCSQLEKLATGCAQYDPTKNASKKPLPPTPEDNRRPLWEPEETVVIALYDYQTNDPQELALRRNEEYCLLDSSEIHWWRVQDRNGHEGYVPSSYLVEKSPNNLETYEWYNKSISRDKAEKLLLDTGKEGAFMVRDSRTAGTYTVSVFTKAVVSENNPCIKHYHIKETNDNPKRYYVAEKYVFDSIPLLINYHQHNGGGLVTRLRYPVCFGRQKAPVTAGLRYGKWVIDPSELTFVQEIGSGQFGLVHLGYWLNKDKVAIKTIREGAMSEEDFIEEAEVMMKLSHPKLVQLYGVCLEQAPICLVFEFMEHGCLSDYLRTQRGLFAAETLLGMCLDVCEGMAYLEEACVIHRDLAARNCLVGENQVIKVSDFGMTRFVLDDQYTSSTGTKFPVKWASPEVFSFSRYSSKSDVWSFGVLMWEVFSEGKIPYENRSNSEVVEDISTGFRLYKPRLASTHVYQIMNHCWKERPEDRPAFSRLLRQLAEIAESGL
To be noted: at 0.1 µM.

For `O=C(Nc1n[nH]c2cc(-c3cc(F)ccc3F)ccc12)C1CC1`, the inhibition (as a rule, the change of the read-out against control, counted positive when it falls) in [1] is 10.9%; in [2] it was 4.33%; in [3], 3.61%; in assay [4] it was 8.84%; in assay [5] it was -2.14%; in [6] it was 0.33%. For the same molecule, the inhibition in [7] was 1.03%; in assay [8], -1.77%; in assay [9], 2.78%; in assay [10] it was 2.47%; in [11], 6.73%; in assay [12] it was 7.73%. Besides, the inhibition in assay [13] worked out at 8.12%; in [14] it was 0.54%; in [15] it was 2.05%; in [16] it was 7.13%; in assay [17], 4.97%; in [18] it was 1.56%. In addition, the inhibition is 0.94% in assay [19] and 2.16% in assay [20].

For `FC(F)(F)c1cccc(Nc2nccc(-c3cnn4nc(-c5ccccc5)ccc34)n2)c1`, the inhibition in [1] was 8.66%; in assay [2], 2.06%; in [3], -0.34%; in [4], 3.1%; in assay [5], 26.7%; in assay [6], -0.18%. Moreover, the inhibition was 6.91% in assay [7]; -2.73% in assay [8]; 16.4% in [9]; 0.72% in assay [10]; 7.18% in assay [11]; 1.72% in assay [12]. The inhibition in [13] was 6.11%; in [14], -1.86%; in assay [15], -1.43%; in assay [16] it was -2.61%; in [17], 1.45%; in assay [18], 0.93%. In addition, the inhibition in assay [19] is 0.27%; in assay [20], -0.41%.

`O=C1Nc2ccc(I)cc2C1=Cc1cc(Br)c(O)c(Br)c1`: the inhibition in assay [1] came out at 7.24%; in assay [2], 5.57%; in [3], 9.77%; in assay [4] it was 10.4%; in assay [5], 2.02%; in [6], 0.19%. The inhibition in assay [7] is -3.58%; in assay [8], 4.92%; in assay [9], 5.58%; in assay [10] it was 3%; in assay [11], 6.7%; in [12], 6.42%. The inhibition in assay [13] was 8.5%; in assay [14], 5.43%; in [15], 2.95%; in [16], 6.33%; in [17], 5.95%; in assay [18], 0.52%. The results for the inhibition in assay [19] and in assay [20] were 2.5% and 1.48%, respectively.
